Measured values reported in PubChem BioAssay AID504332 (National Center for Advancing Translational Sciences (NCATS), 2011).
Values joined by “and” are separate entries in the source; they are usually repeats but may differ in a detail not shown here. Equal entries are not always repeated. The campaign covered roughly 350,000 compounds. About 31,000 (8.9%) were called active. Not shown: some 15% with an inconclusive outcome. The call rests on the fitted dose curve; in most records, active means well fitted inhibition curve with a large enough effect; inconclusive means small, poorly fitted or top-dose-only effect; inactive means no such curve, though single readings can be large or run the other way. The entries come from a sample that favours actives as a whole. Some compounds were tested as several samples or in several runs, with calls that do not always agree.

Each molecule was assayed against Histone-lysine N-methyltransferase EHMT2 (Homo sapiens) (UniProt Q96KQ7) (assay: qHTS Assay for Inhibitors of Histone Lysine Methyltransferase G9a). Settings: G9a H3K9 monomethylation, AlphaScreen, 2 h; series mostly up to 59 µM; activity, negative = inhibition: at the top concentration.
Histone-lysine N-methyltransferase EHMT2 (Homo sapiens), sequence (Q96KQ7 913-1193 limits assumed): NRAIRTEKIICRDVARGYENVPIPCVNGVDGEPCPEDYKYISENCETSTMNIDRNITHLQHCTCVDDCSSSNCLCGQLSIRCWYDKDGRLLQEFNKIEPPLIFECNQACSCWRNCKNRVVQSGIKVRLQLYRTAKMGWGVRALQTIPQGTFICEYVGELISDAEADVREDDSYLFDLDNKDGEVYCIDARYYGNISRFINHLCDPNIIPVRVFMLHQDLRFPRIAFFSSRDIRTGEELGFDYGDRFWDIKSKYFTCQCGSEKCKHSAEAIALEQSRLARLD
How it was run: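 G9a (20 nM) was preincubated 15 min with compound, then reacted 2 h at room temperature with 500 nM biotin-H3K9 peptide and 20 µM SAM. Monomethyl-H3K9 detected by AlphaScreen using anti-H3K9me1 antibody.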
Further: nearly all actives have a fitted effect of over 75% in size.
On the % scale 0 is the no-effect control and ±100 the full control effect; potency means the concentration at half of the fitted maximal effect.

Compound	activity, negative = inhibition	Potency
CCCCCCn1c(CN2CCCC(C)C2)nc2c1c(=O)n(C)c(=O)n2C (stereo not given)	-8.22% (inactive)	–
NS(=O)(=O)c1ccc(NC(=O)C(=O)Nc2ccc3nc4n(c(=O)c3c2)CCCCC4)cc1	-25.2% (inactive)	–
COc1cc(OC)c(OC)cc1/C=C/c1nc2ccccc2c(=O)n1-c1ccc(Br)c(C)c1	-42.8% (inactive)	–
CC(=O)NCC(=O)NC1CCCc2c1cnn2-c1ccccc1F (stereo not given)	11.3% [at 0.501 µM] (inactive)	–
CC(=O)N1CCCc2cc(S(=O)(=O)N3CCC(C(=O)NCc4ccc(F)cc4)CC3)ccc21	22.6% (inactive)	–
Cn1c(=O)c([N+](=O)[O-])c(Oc2ccccc2)c2ccccc21	–	39.8 µM (active)
CCOc1ccccc1NS(=O)(=O)c1cc2c3c(c1)C(C)C(=O)N3CCC2 (stereo not given)	5.21% [at 102 µM] (inactive)	–
Cc1ccc(C)c(Cn2c(CCCNC(=O)C3CCCCC3)nc3ccccc32)c1	-1.95% (inactive)	–
O=C(c1cc(COc2ccc(F)c(F)c2)on1)N1CCOCC1	-4.01% [at 0.501 µM] (inactive)	–
Cc1ccc(S(=O)(=O)N2[C@@H](c3ccccc3F)C(C(=O)O)=CC[C@H]2c2ccc(Cl)cc2)cc1	-0.77% [at 2.33 µM] (inactive)	–
CC(C)C(=O)Nc1c(O)c2ccccc2[nH]c1=O	-23% [at 102 µM] (inactive)	–
COc1ccc(NC(=O)COC(=O)Cn2c(C)nc3ccccc32)cc1OC	-1.35% [at 102 µM] (inactive)	–
COc1ccc(C2=NN(C(=O)c3ccccc3C(=O)O)C(c3ccccc3O)C2)cc1 (stereo not given)	-9.47% (inactive)	–
NC(=O)C1CCN(C(=O)c2cn(-c3ccccc3)nc2-c2cccnc2)CC1	1.41% [at 102 µM] (inactive)	–
Cc1cc2c(cc3c(SCc4nc(-c5ccccc5)oc4C)nnc(C)n32)o1	-6.19% (inactive)	–
Cc1ccc(S(=O)(=O)NCCNC(C)c2ccc(Br)cc2)cc1 (stereo not given)	-1.1% [at 12.7 µM] (inactive)	–
CCCCOC(=O)CSc1ncnc2sc3c(c12)CCC(C)C3 (stereo not given)	76.4% (inactive)	–
CCOC(=O)c1ccc(NC(=S)Nc2cc(C)cc(C)n2)cc1	10.3% [at 102 µM] (inactive)	–
COc1cc(NC(=S)NCc2ccco2)c(OC)cc1Cl	–	50.1 µM (active)
O=C(NCc1ccc(Cl)cc1)c1cc(=O)nc2sc(-c3ccccc3)nn12	-1.48% [at 102 µM] (inactive)	–
COc1ccc(-c2nnc(SC(C)C(=O)NC3CC3)o2)cc1 (stereo not given)	3.83% [at 12.7 µM] (inactive)	–
CCOC(=O)Cn1c(=O)n(C2CCCCC2)c2nc(-c3cccc(OC)c3)nc(C(N)=O)c21	9.68% (inactive)	–
Cc1nc([N+](=O)[O-])cn1CC(=O)Nc1ccc2c(c1)OCO2	3.06% [at 102 µM] (inactive)	–
Cc1nc2c(-c3ccccc3)c(C)nn2c(C)c1CCC(=O)NCCc1ccccc1	5.72% (inactive)	–

Compound	activity, negative = inhibition	Potency
O=C(Nc1nc2ccccc2s1)c1ccc2c(c1)OCO2	11.3% (inactive)	–
CCC(=O)N1CCc2cc(Br)cc(S(=O)(=O)Nc3ccc(C)cc3C)c21	-3.03% (inactive)	–
CCCCN(C(=O)CSCC(=O)Nc1ccc(OC)cc1)c1c(N)n(CCC)c(=O)[nH]c1=O	19.8% [at 2.33 µM] (inactive)	–
Cc1nnc(SCc2cccc(Cl)c2)n(N)c1=O	6.28% [at 102 µM] (inactive)	–
CNc1ccc(SC#N)cc1	–	44.7 µM (active)
CCOC(=O)c1nc(-c2ccc3c(c2)OCO3)[nH]c1C	-9.21% (inactive)	–
CCCOc1cccc(C(=O)Nc2cccc(NC(=O)c3ccc(C(C)(C)C)cc3)c2)c1	-0.125% (inactive)	–
COc1ccc2oc(C(=O)OCC(=O)N(CC(C)C)c3c(N)n(Cc4ccccc4)c(=O)[nH]c3=O)c(C)c2c1	–	39.8 µM (active)
CN1CCN(C(=O)CCc2nc(-c3ccc(Cl)cc3)no2)CC1	0.644% [at 102 µM] (inactive)	–
c1ccc(-c2oc3ncnc(N4CCOCC4)c3c2-c2ccccc2)cc1	-7.86% [at 12.7 µM] (inactive)	–
O=C(Cn1c(=O)n(-c2ccc(F)cc2)c(=O)c2sc3ccccc3c21)NC1CCCC1	-27.5% (inactive)	–
O=C(Nc1nnc(C2CC2)s1)c1cc(Cl)sc1Cl	-5.4% [at 102 µM] (inactive)	–
Cn1ccc(=Nc2ccc(NC(=O)c3ccc(N=c4ccn(C)c5ccc([N+](=O)[O-])cc45)cc3)cc2)cc1	–	15.8 µM (active)
O=C(N/N=C/c1ccc2c(c1)OCO2)C(=O)N1CCCC1	5.14% [at 102 µM] (inactive)	–
CSc1ccccc1OCc1cc(C(=O)N(C)CCc2c(C)n[nH]c2C)no1	43.1% [at 0.0925 µM] (inactive)	–
O=C(c1ccncc1)c1ccc([N+](=O)[O-])cc1	-22.8% [at 102 µM] (inactive)	–
Cc1nn(CC(=O)N2CCN(c3cccc(C(F)(F)F)c3)CC2)c(=O)c2cc3sccc3n12	-1.49% (inactive)	–
O=C(COc1ccccc1)N1CCc2ccccc2C1	-42.6% [at 102 µM] (inactive)	–
Cc1nnc(SCC(=O)NCc2ccccc2)s1	-12.5% (inactive)	–
Cc1cc2n(n1)C(c1cc(C(C)(C)C)c(O)cc1O)Nc1ccccc1-2 (stereo not given)	-4.03% (inactive)	–
CCN(CC)S(=O)(=O)c1ccc(C(=O)N=c2sc3cccc(OC)c3n2C)cc1	31.3% (inactive)	–
C=CCC1=C/C(=C\c2c(N)n3nc(CC(=O)N4CCOCC4)sc3nc2=O)C=C(OC)C1=O	-45.8% [at 102 µM] (inactive)	–
O=C(CSc1nc(-c2ccco2)cc(C(F)(F)F)n1)NCc1cccs1	-1.69% (inactive)	–
CC(C)(C)c1ccc(C(=O)NCCn2c(N)c(C#N)c3nc4ccccc4nc32)cc1	23.9% [at 102 µM] (inactive)	–

Compound	activity, negative = inhibition	Potency
c1ccc(CNc2ncnc3[nH]ncc23)cc1	0.452% (inactive)	–
COc1ccccc1NC(=S)N1CCN(C(c2ccccc2)c2ccccc2)CC1	–	28.2 µM (active)
O=C(CSc1ccc(-c2ccc(F)cc2)nn1)Nc1ccc2c(c1)OCCO2	-8.82% [at 102 µM] (inactive)	–
COCc1cc(=O)oc2cc(NS(=O)(=O)c3ccc(C)cc3)ccc12	-1.12% [at 102 µM] (inactive)	–
O=C(Cn1nnc(-c2ccccc2)n1)NC(=O)NC1CCCC1	14.2% (inactive)	–
CC(=O)c1cccc(NC(=O)CSc2nc3c(c(=O)[nH]2)CCC3)c1	-8.01% (inactive)	–
Cc1ccc(Cn2c(NC(=O)c3ccco3)nc3ccccc32)cc1	0.509% (inactive)	–
O=C(Nc1ccc(N2CCCCC2)cc1)c1cc(S(=O)(=O)N2CCOCC2)ccc1F	–	17.8 µM (active)
Cn1nnc2c(N3CCN(c4ccccc4)CC3)ncnc21	1.37% (inactive)	–
S=C(NCCCc1cnc[nH]1)NCCCN(Cc1ccc(Cl)c(Cl)c1)c1ccc(Br)cn1	–	25.1 µM (active)
COc1ccccc1NC(=O)C1=C(C)Nc2ncnn2C1c1ccc(C)o1 (stereo not given)	-42.2% [at 12.7 µM] (inactive)	–
COc1ccc(NC(=S)NCCN2CCC(C)CC2)cc1	-42.1% [at 102 µM] (inactive)	–
CCCc1cc(=O)[nH]c(SCC(=O)c2c(N)n(CC(C)C)c(=O)n(C)c2=O)n1	-10.6% [at 102 µM] (inactive)	–
COc1cc(Cl)c(S(=O)(=O)n2cnc(C)c2)cc1Cl	8.6% (inactive)	–
Cc1ccc(CN2CC(C(=O)NNC(=O)Cn3ccc(C(F)(F)F)n3)CC2=O)cc1 (stereo not given)	-2.67% [at 12.7 µM] (inactive)	–
Cn1c(-c2ccc(F)cc2)cc2onc(-c3ccccc3Cl)c2c1=O	20.7% [at 2.33 µM] (inactive)	–
Cc1ccc2nc(SCC(=O)NC3CCCC3)[nH]c2c1	12.5% [at 102 µM] (inactive)	–
Cc1cccc(C(=O)NCc2nnc(SC(C)C(=O)Nc3nnc(C)s3)n2C)c1 (stereo not given)	-30.1% [at 102 µM] (inactive)	–
CCN(CCCNC(=O)c1ccc2c(c1)NC(=O)CN2C)c1cccc(C)c1	–	7.94 µM (active)
COc1ccc(S(=O)(=O)NCC(c2ccc(N(C)C)cc2)N2CCc3ccccc32)cc1OC (stereo not given)	–	14.1 µM (active)
C=CCNc1nnc(SCC(=O)N2CCCCC2)c2ccccc12	–	50.1 µM (active)
CC(C)c1cc(C(=O)O)on1	7.05% (inactive)	–
CCN(C(=O)CSc1nc(N)cc(=O)[nH]1)C1CCS(=O)(=O)C1 (stereo not given)	6.8% [at 12.7 µM] (inactive)	–
CCN(CC(=O)Nc1ccc(OC)cc1)C(=O)c1ccc(=O)n(Cc2ccccc2)n1	25% (inactive)	–

Compound	activity, negative = inhibition	Potency
CCC(=O)c1ccc(OCC(O)CN2CC(C)OC(C)C2)cc1 (stereo not given)	–	14.1 µM (active)
O=C(OCC(=O)N1CCCC1)c1ccc(Cl)nc1	4.27% (inactive)	–
Cc1csc2nc(COC(=O)c3cccc(N(C)C)c3)cc(=O)n12	3.53% [at 2.33 µM] (inactive)	–
O=C(NCCCN1CCCC1=O)C(=O)NCC1OCCN1S(=O)(=O)c1ccc(Br)cc1 (stereo not given)	30.6% [at 102 µM] (inactive)	–
CCNC(=S)Nc1cccc(Cl)c1C	19.4% (inactive)	–
COc1ccccc1C1/C(=C(/O)c2ccc(C)cc2)C(=O)C(=O)N1Cc1ccco1 (stereo not given)	-8.27% (inactive)	–
CC1(C)SC2C(NC(=O)COc3ccccc3)C(=O)N2C1C(=O)O (stereo not given)	–	inactive and 39.8 µM (active)
COc1ccc(N2CCN(Cc3ccc(Br)s3)CC2)cc1	–	3.16 µM (active)
COC(=O)C1CCN(C(=O)NC2CC(=O)N(c3ccc4c(c3)OCCO4)C2)CC1 (stereo not given)	21.6% [at 0.501 µM] (inactive)	–
CSc1nc(-c2ccc(F)cc2)nc2c1Cc1c(CO)cnc(C)c1O2	-2.18% (inactive)	–
COc1ccc(OCC(=O)NNC(=O)c2ccc(-c3ccccc3)cc2)cc1	–	79.4 µM (active)
COCCn1nnnc1C(c1cc2ccc(OC)cc2[nH]c1=O)N1CCc2ccccc2C1 (stereo not given)	–	5.62 µM (active)
COc1ccccc1CCC(=O)OCC(=O)N1CCN(S(=O)(=O)c2ccc(C)cc2C)CC1	3.44% [at 102 µM] (inactive)	–
Cc1nn(-c2ccccc2)c2c1c(C)c(CCC(=O)NCC1CCCO1)c(=O)n2C (stereo not given)	51.1% [at 102 µM] (inactive)	–
COc1cccc2c1cc1c(=O)n(CC(=O)N3CCN(c4ccccc4)CC3)nc(C)n12	1.68% (inactive)	–
CC(CN1CCC(n2nccc2NC(=O)C2CCCC2)CC1)c1ccccc1 (stereo not given)	39.2% [at 102 µM] (inactive)	–
COc1ccccc1-c1ccnc2[nH]n(-c3ccccc3)c(=O)c12	-27.4% (inactive)	–
CCc1cc2c(cc(C(=O)OC)n2Cc2nc(-c3ccc(C)cc3)oc2C)s1	-24.2% (inactive)	–
Cc1ccc(NS(=O)(=O)c2ccc(C)c(NC(=O)COc3ccc4ccccc4c3)c2)c(C)c1	–	35.5 µM (active)
COc1cc(/C=C2\SC(=O)NC2=O)ccc1OCc1ccc(Cl)nc1	21.1% [at 2.33 µM] (inactive)	–
NC(=O)CCN1CCN(S(=O)(=O)/C=C/c2ccccc2)CC1	29% [at 102 µM] (inactive)	–
COc1ccc(C2=NN(C(=O)CSc3nnnn3C)C(c3ccco3)C2)cc1 (stereo not given)	-3.31% (inactive)	–
COc1ccc(OCCC(=O)c2ccc(OC)cc2)cc1	-34.9% [at 102 µM] (inactive)	–
